{"source": "paper PMC4336329", "about": "(PLoS ONE, 2015)", "note": "Screen size: about 310,000 compounds; about 14,000 (4.5%) showed an effect of 50% or more. Effects have a minus sign here. This is one part of a sample in which strong results are shown more often than they occur.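 Also: peak tail current of the secondary pulse compared with the same well before compound.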", "data": [{"target": "human ether-à-go-go-related gene (hERG) potassium channel (human, UniProt Q12809)", "sequence (Q12809 whole entry, looked up)": "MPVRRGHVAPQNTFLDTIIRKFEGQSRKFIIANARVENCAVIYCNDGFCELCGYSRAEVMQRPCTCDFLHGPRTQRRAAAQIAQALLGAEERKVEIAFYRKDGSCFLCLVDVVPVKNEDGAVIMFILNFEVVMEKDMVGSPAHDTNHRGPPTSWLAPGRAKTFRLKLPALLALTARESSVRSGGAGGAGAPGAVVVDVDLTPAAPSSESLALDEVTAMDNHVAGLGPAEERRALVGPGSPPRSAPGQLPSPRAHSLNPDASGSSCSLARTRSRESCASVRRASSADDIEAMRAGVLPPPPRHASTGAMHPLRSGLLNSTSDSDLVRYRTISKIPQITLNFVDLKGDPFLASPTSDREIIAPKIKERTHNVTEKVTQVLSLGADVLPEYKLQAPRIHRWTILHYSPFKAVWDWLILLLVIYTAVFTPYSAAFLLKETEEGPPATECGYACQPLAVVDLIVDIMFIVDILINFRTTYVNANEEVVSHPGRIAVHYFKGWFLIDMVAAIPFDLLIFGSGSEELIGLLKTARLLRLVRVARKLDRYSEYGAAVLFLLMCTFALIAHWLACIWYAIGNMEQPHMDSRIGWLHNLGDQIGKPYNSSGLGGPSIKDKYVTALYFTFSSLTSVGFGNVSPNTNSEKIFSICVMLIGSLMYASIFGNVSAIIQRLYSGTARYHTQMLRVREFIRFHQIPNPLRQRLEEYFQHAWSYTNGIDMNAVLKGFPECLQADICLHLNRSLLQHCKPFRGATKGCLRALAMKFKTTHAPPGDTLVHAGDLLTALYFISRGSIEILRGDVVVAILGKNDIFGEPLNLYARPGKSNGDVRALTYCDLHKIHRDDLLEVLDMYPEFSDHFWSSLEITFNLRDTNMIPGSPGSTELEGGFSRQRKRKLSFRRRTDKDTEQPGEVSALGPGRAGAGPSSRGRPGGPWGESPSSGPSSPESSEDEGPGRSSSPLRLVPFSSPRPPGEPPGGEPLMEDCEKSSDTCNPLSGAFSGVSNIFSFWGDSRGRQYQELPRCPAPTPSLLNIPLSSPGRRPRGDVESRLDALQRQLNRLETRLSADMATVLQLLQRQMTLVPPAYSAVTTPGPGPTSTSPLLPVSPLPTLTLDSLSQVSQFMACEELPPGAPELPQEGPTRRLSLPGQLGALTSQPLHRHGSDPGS", "assay": "primary screen, population patch clamp on CHO cells stably expressing hERG; higher = less effect of the substance", "units": {"hERG current change (%, negative = inhibition) at 10uM": "%"}, "values": [{"smiles": "Cc1cc(C)nc(S/C=C/C(=O)c2ccccc2F)n1", "hERG current change (%, negative = inhibition) at 10uM": 5.02}, {"smiles": "O=C1C(=Cc2ccco2)C(=O)c2ccccc21", "hERG current change (%, negative = inhibition) at 10uM": 8.17}, {"smiles": "CCCCN(CC)CCCNC(=S)Nc1ccc2nc(N3CCN(C)CC3)cc(C)c2c1", "hERG current change (%, negative = inhibition) at 10uM": 5.19}, {"smiles": "COc1ccc(-n2c(-c3ccc(Br)cc3)c[n+]3c2CCc2ccccc2-3)cc1.[Br-]", "hERG current change (%, negative = inhibition) at 10uM": -85.2}, {"smiles": "Cc1cccc(CNC(=O)c2ccc3c(c2)N(C)CCS3)c1", "hERG current change (%, negative = inhibition) at 10uM": -59.4}, {"smiles": "Cc1onc(-c2ccccc2)c1C(=O)OCc1nnc(-c2ccc([N+](=O)[O-])cc2)o1", "hERG current change (%, negative = inhibition) at 10uM": -71.5}, {"smiles": "O=C(Cc1ccccc1[N+](=O)[O-])N/N=C/c1cccnc1", "hERG current change (%, negative = inhibition) at 10uM": 10}, {"smiles": "Cl.N=c1sccn1CC(=O)Nc1cccc2ccccc12", "hERG current change (%, negative = inhibition) at 10uM": 2.9}, {"smiles": "CCCCN(CC)C(=O)c1cc2cc3ccc(OC)cc3nc2o1", "hERG current change (%, negative = inhibition) at 10uM": -38.8}, {"smiles": "CC1CCN(CCCn2c(SCC(=O)NC3CCCC3)nc3ccccc3c2=O)CC1", "hERG current change (%, negative = inhibition) at 10uM": -77}, {"smiles": "C=CCn1c(Oc2ccccc2F)nc2c1c(=O)n(C)c(=O)n2C", "hERG current change (%, negative = inhibition) at 10uM": 2.59}, {"smiles": "O=C(Oc1ccc2ccccc2c1)C1CCC1", "hERG current change (%, negative = inhibition) at 10uM": 17}, {"smiles": "O=C(CCNc1cc(Cl)cc(Cl)c1)c1ccco1", "hERG current change (%, negative = inhibition) at 10uM": -4.77}, {"smiles": "CCOc1ccc(-c2nc(C)c(C(C)=O)n2O)cc1", "hERG current change (%, negative = inhibition) at 10uM": -0.685}, {"smiles": "CC1(C)Cc2ccccc2-c2nnc(SCc3ccc(C#N)cc3)n21", "hERG current change (%, negative = inhibition) at 10uM": -58.9}, {"smiles": "O=C(NCc1ccncc1)C1CCCN(S(=O)(=O)c2cc(Cl)ccc2Cl)C1", "note": "(stereo not drawn)", "hERG current change (%, negative = inhibition) at 10uM": -61.2}, {"smiles": "O=C(c1cccc(C(F)(F)F)c1)N1CCN(CCc2ccccc2)CC1", "hERG current change (%, negative = inhibition) at 10uM": -47.8}, {"smiles": "O=C(CSc1ccc2nnc(-c3cccnc3)n2n1)Nc1cccc(F)c1", "hERG current change (%, negative = inhibition) at 10uM": -43.6}, {"smiles": "Cn1c(=O)c2[nH]c(-c3ccc(S(=O)(=O)O)cc3)nc2n(C)c1=O.O", "hERG current change (%, negative = inhibition) at 10uM": 10.2}, {"smiles": "O=C(Cc1cccs1)Nc1nnc(SCC(=O)NC2CCCCC2)s1", "hERG current change (%, negative = inhibition) at 10uM": 7.84}, {"smiles": "Cl.O=C(NCCN1CCCC1)c1cccc(Cl)c1", "hERG current change (%, negative = inhibition) at 10uM": -51.6}, {"smiles": "Cc1cc(C(=O)Nc2ccc3c(c2)CCC3)c2ccccc2n1", "hERG current change (%, negative = inhibition) at 10uM": 10.8}, {"smiles": "Cc1ccc(S(=O)(=O)c2nc(Nc3nccs3)sc2Cl)cc1", "hERG current change (%, negative = inhibition) at 10uM": 11.6}, {"smiles": "COc1cc2ccccc2cc1C(=O)NCCCN1CCOCC1", "hERG current change (%, negative = inhibition) at 10uM": -5.9}, {"smiles": "O=C(Nc1cc2ccccc2oc1=O)c1ccccc1", "hERG current change (%, negative = inhibition) at 10uM": 22.7}, {"smiles": "CCCc1nc2sc3ccccc3c(=O)c2c(=O)n1CCOC", "hERG current change (%, negative = inhibition) at 10uM": 9.8}, {"smiles": "CCCCn1c(SCc2ccccn2)nc2c1c(=O)n(C)c(=O)n2C", "hERG current change (%, negative = inhibition) at 10uM": -8.02}, {"smiles": "CC(=O)N(C)c1ccc(NC(=O)N2CCOCC2)cc1", "hERG current change (%, negative = inhibition) at 10uM": 4.94}, {"smiles": "N/C(Cc1ccc([N+](=O)[O-])cc1)=N\\OC(=O)c1ccc(Br)cc1", "hERG current change (%, negative = inhibition) at 10uM": -41.5}, {"smiles": "O=C1CCc2cc(S(=O)(=O)NC3CCCCC3)cc3c2N1CC3", "hERG current change (%, negative = inhibition) at 10uM": 1.44}, {"smiles": "CCOc1cccc2sc(N(CCCN(C)C)C(=O)Cc3ccccc3)nc12.Cl", "hERG current change (%, negative = inhibition) at 10uM": -80.2}, {"smiles": "Nc1c(C(=O)NCCN2CCOCC2)c2nc3ccccc3nc2n1-c1cccc(F)c1", "hERG current change (%, negative = inhibition) at 10uM": -33.2}, {"smiles": "COC(=O)c1c(SCc2ccc(C#N)cc2)nc(=O)[nH]c1C", "hERG current change (%, negative = inhibition) at 10uM": -76.9}]}]}
